Pf Dd2 inh – blocks in vitro growth of P. falciparum Dd2; P. falciparum Dd2 growth, SYBR Green, 72 h; Potency, µM (series often up to 28.9 µM), for inactives: at the highest dose activity, negative = inhibition, most hits filed as inhibitors; 120,000 compounds, 4.3% hits; active = well fitted inhibition curve with a large enough effect;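 note: plate controls were DMSO vehicle for no effect and reference drug for full effect; nearly all actives have a fitted effect of over 65% in size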
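Readout: SYBR Green fluorescence, 485 nm excitation, 535 nm emission, after ~16 h lysis at 37C. Before that, Dd2-infected red cells (2.5% hematocrit) grew 72 h with compound, 29 uM top final concentration.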
The depositor's hits bear a star; i = inactive; [ ] = dose if it differs, or a comment. This excerpt belongs to a sample that is enriched for hits. Potency is the fitted concentration of half-maximal effect.

SMILES | Pf Dd2 inh
CC1CCN(c2ccc(-c3cccc(N)c3)nn2)CC1 | -11.9%
CC1=C[C@@H](CNC(=O)c2cccnc2)[C@H](C(C)C)C[C@H]1CC(=O)NC1CCCC1 | i
CNC(=O)[C@@H]1CN(C(=O)c2ccoc2)C[C@H]1COC | 17.8%
O=C(NCCc1nc2ccccc2n1Cc1ccc(Cl)cc1Cl)c1ccco1 | 11.2µM*
CC(C)CCNC(=O)N1CC(C(=O)N(C)C)C2(CCOCC2)C1 (stereo not drawn) | 18.0%
CCOc1ccc(C(=O)Nc2ccc(S(=O)(=O)N(Cc3ccccc3)c3ccccc3)cc2)cc1 | 10µM*
COc1ccc(CN(C)CC2CCN(CCc3ccc(F)cc3)CC2)cc1Cn1cccn1 | 10µM*
Cc1ccccc1C(=O)N1C[C@@H](F)C[C@H]1C(=O)N1CCOCC1 | -8.2%
CCC(=O)Nc1ccc(C2(C(=O)NCC(C)C)CCCCC2)cc1 | -0.6%
Cc1ccccc1S(=O)(=O)N1CCC(CCC(=O)NC2CC2)CC1 | -10.3%
CN1C(=O)c2cccn2CC1CNS(=O)(=O)c1ccc(F)cc1 (stereo not drawn) | 4.8%
COC[C@@H]1CN(C(=O)c2ccc(C#N)cc2)C[C@H]1c1ccccn1 | 1.5%
CCN(C(=O)Cn1nc(Cc2ccncc2)c2ccccc2c1=O)c1cccc(Cl)c1 | 11.2µM*
CCC(CC)c1cc([C@H]2CN3CC[C@H]2C[C@@H]3CO)nc(-c2ccncc2)n1 | 7.08µM*
CC(=O)NCCC(=O)N1Cc2ccccc2CC2(CCCN2CC2CCNCC2)C1 (stereo not drawn) | 19.9%
CCCN1CCCC12Cc1ccccc1CN(C(=O)CCCC(=O)O)C2 (stereo not drawn) | -20.1%
COc1ccc(NC(=O)N[C@H]2C[C@@H](C(=O)N[C@H](Cc3c[nH]c4ccccc34)C(N)=O)N(C(=O)c3cccn3C)C2)cc1 | -21.9%
CCc1cc(=O)n(CC(=O)Nc2ccccc2OC)c(N2CCOCC2)n1 | 11.2µM*
COCCn1c(SCC(=O)c2c[nH]c3ccccc23)nc2cc(C(=O)NC(C)C)ccc2c1=O | -16.0%
CNC(=O)N1CC(c2noc(C3CCCN3C(=O)NCCc3ccccc3)n2)C1 (stereo not drawn) | 21.2%
CN(Cc1ccccc1)Cc1cn([C@H]2CO[C@H]3[C@@H]2OC[C@@H]3NC(=O)Nc2ccc(Oc3ccccc3)cc2)nn1 | i
CCc1nnc(N2CCCC3(CCC(=O)N(Cc4ccccc4)C3)C2)s1 (stereo not drawn) | -4.0%
CC#CCn1cc2c3c(cccc31)[C@H](CC(C)C)N[C@H](C(=O)N1CCN(CCO)CC1)C2 | 10µM*
COc1ccccc1-c1ccc2ncc(Nc3ccccc3)n2n1 | 7.94µM*
CCCN(C)c1nccnc1OC1CCN(C(=O)C(C)C)C1 (stereo not drawn) | -23.6%
SMILES | Pf Dd2 inh
O=C(c1cc(F)ccc1F)N1CCC(Cc2nc(-c3cnccn3)no2)CC1 | -11.1%
CS(=O)(=O)N1CCC2(C1)OC(=O)Nc1ccccc12 (stereo not drawn) | 23.6%[44.1 µM]
COCCn1c(SCC(=O)c2c(C)[nH]c3ccccc23)nc2cc(C(=O)NC(C)C)ccc2c1=O | -26.9%
CCOCC(=O)N1CCC(N2CC3CC(C2)[C@H]2CCCC(=O)N2C3)CC1 (stereo partly drawn) | 4.2%
O=C1COc2ccc(Nc3cccc(F)c3)nc2CN1CCOc1ccccc1 | -2.2%[44.1 µM]
CCOc1ccc(CN2C(=O)c3ccccc3Sc3ccc(C(=O)NC)cc32)cc1 | -14.0%
Cc1cc(NC(=O)CCc2nc3cccnc3n2Cc2cccs2)ccc1Br | 84.9%[5.79 µM]
CC(C)c1nc2c(c(-c3ccc(O)cc3)n1)CN(C(=O)c1ccccc1)CC2 | -13.2%
CCOc1ccc(NC(=O)c2sc3nc4n(c(=O)c3c2C)CCCC4)cc1 | -8.9%
CCCc1noc(-c2cccn3c(CNC(=O)C4CCCC4)nnc23)n1 | -23.2%
COc1ccc2c(c1)C1(CCN(C(=O)NC3CCCCC3)C1)C(=O)N2C (stereo not drawn) | i
CCCC(=O)N1Cc2ccccc2CC2(CCCCN2CC2CCOCC2)C1 (stereo not drawn) | 8.91µM*
O=c1ccc(N2CCC(NS(=O)(=O)c3ccc(F)c(F)c3)CC2)nn1CC1CC1 | -1.4%
O=C(O)C[C@@H]1CCN(C(=O)c2ccco2)C[C@@H]1CCN1CCOCC1 | 15.7%[44.1 µM]
Cc1ccc(-c2nonc2NC(=O)c2ccc(F)cc2)cc1C | 31.8%
Cc1ccc(C)c(-c2[nH]ncc2CN2CCCn3nc(CO)cc3C2)c1 | -3.6%
O=C(NCC1CC1)c1cccc(OC2CN(Cc3ccc(OC(F)(F)F)cc3)C2)c1 | 8.91µM*
COCCC1(C(=O)O)CCN(c2ccnc3c(C(F)(F)F)cccc23)CC1 | -12.6%
COc1cccc(C(=O)N2CCc3nc(C)nc(-c4ccc(Cl)cc4)c3CC2)c1 | i
CNC(=O)[C@@H]1CN(Cc2ccccc2OC(F)(F)F)C[C@H]1CO | 6.4%
CC1(C(=O)NCc2ccncc2)CN(Cc2ccccc2)Cc2ccc(N3CCOCC3)nc21 (stereo not drawn) | -19.4%
COc1ccc(NC(=O)N2C[C@@H](F)[C@@H](OCc3nc4ccccc4[nH]3)C2)cc1 | -16.9%[44.1 µM]
COc1ccc(OCc2nc(C3CN(C(=O)Nc4cccc(F)c4)C3)no2)cc1 | -8.5%
CCN(CC)CCCNC(=O)c1ccc2c(c1)N(Cc1c(F)cccc1Cl)C(=O)c1ccccc1S2 | 0.447µM*
COc1ccc(-c2nc(CSc3nncn4c3cc3occc34)c(C)o2)cc1 | 10µM*
SMILES | Pf Dd2 inh
Cc1noc(C)c1Cc1ccc(C(=O)N2CCC(C)(c3noc(-c4ccccn4)n3)CC2)o1 | -8.2%
COc1cncc(Nc2cnc3ccc(-c4cccc(CO)c4)nn23)c1 | 12.6µM*
Cc1cc2cccc(C(=O)N[C@H]3CCOC[C@H]3C3CCOCC3)c2o1 | 8.2%
CN1CCC(N2CC[C@H](c3nnc(-c4cccnc4)o3)C2)CC1 | -5.1%[44.1 µM]
COC(=O)c1c(NC(=O)CCCOc2ccccc2C)sc2c1CCC(C)C2 (stereo not drawn) | 22.6%
CN1CC(=O)N(C2CCCC2)Cc2c(NC3CCNCC3)ncnc21 | -0.6%
COc1ccccc1-c1cn2c(n1)CO[C@@H](CNC1CCCC1)C2 | i
CCC(CC)c1cc([C@H]2CN3CC[C@H]2C[C@@H]3CNC2CCN(C(C)=O)CC2)nc(-c2ccncc2)n1 | 4.47µM*
CCc1ccc(C(=O)N2CCC3(CC2)OCC(C(=O)NC2CC2)N3C(=O)c2cccc(C)c2)cc1 (stereo not drawn) | i
COc1cc(CN2CCCC(c3[nH]ccc3C(N)=O)C2)ccc1F (stereo not drawn) | -29.2%
Cc1ccccc1CN1Cc2nc(-c3cnn(Cc4ccccc4)c3)ccc2OCC1=O | -39.9%[44.1 µM]
COc1ccc(NC(=O)COc2cccc(-c3nnc4n3CCCC4)c2)cc1OC | 7.94µM*
O=C(CSc1nccn1Cc1ccco1)Nc1cc(C(F)(F)F)ccc1Cl | i

High-throughput results: PubChem, National Center for Advancing Translational Sciences (NCATS)
